# Screening results from PubChem BioAssay.
# A selection: hits, their analogues and other compounds. The true share with any hit is near 4.5%.
# CSC inhib – cancer stem cell inhibition; cancer stem cell-like cells viability, luminescence; inhibition, % at 7.5 µM; 1.1% of 300,000 active; in the data active = inhibition above about 75%; inconclusive = no clear call, values can overlap the other calls; tested in HMLE shEcad cells
# aSyn UTR inh – 5' untranslated region of α-synuclein, MLPCN primary screen; inhibition, % (tested at 7.5 µM); alpha-synuclein 5'UTR reporter, inhibitor activity; 0.82% of 300,000 active; in the data active = inhibition above about 60%; inconclusive = no clear call, values can overlap the other calls;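 note: H4 neuroglioblastoma cells stably carrying SNCA 5'UTR luciferase fusion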
# Mdm2 MdmX PPI – inhibitors of human Mdm2/MdmX interaction | AID 485346 | SaOS-2 split-luciferase Mdm2/MdmX complementation, luminescence | inhibition, % at 8 µM | 3% of 330,000 active;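 active = inhibition of at least 50% at 8 µM in the primary screen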
# Target sequence (O15151 whole entry, looked up): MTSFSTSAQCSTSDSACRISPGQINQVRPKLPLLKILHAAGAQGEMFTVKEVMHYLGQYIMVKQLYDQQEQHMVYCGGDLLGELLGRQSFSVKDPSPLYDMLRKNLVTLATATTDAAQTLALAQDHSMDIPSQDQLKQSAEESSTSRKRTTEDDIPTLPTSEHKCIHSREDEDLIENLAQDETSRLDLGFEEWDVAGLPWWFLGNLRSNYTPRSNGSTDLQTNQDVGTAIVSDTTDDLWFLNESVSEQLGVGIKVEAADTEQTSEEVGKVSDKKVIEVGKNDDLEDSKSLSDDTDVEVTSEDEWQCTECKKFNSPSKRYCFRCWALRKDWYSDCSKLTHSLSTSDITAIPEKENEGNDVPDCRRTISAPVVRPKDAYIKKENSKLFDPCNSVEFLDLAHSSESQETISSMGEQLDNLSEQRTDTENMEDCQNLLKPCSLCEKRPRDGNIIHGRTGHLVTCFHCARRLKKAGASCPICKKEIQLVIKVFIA
# Target sequence (Q00987 whole entry, looked up): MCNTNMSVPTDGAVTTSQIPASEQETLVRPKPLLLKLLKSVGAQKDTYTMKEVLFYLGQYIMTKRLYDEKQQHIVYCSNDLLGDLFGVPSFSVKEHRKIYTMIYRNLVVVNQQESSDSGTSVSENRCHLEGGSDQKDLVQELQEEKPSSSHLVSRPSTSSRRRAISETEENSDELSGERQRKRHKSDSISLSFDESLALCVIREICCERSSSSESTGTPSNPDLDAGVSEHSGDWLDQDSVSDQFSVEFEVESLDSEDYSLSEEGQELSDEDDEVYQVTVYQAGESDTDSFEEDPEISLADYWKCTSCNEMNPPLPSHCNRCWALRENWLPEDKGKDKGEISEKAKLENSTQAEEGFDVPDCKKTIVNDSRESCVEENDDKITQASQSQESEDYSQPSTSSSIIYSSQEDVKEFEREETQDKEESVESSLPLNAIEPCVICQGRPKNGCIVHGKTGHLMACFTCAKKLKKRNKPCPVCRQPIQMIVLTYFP
# 697 NFkB inh – inhibitors of the PMA/ionomycin-induced NF-kB reporter in 697 B cells | 697 B-cell NF-kB luciferase reporter, 16 h | inhibition, % at 4 µM | 0.33% of 330,000 active; in the data active = inhibition above about 35%
# Jurkat NFkB inh – inhibitors of the PMA/ionomycin-induced NF-kB reporter in Jurkat cells; 0.53% of 330,000 active; PMA/ionomycin-induced NF-kB luciferase reporter, luminescence; inhibition, % at 4 µM; AID 435003; in the data active = inhibition above about 50%
# Gli-Sufu antag – Gli-Sufu pathway antagonism. Sufu-KO-LIGHT fibroblasts, Gli luciferase reporter luminescence. AID 588413. inhibition, % at 5 µM. 0.74% of 340,000 active;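 active = inhibition above about 55%, limit read from the data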
# Mdm2-MdmX conf – human Mdm2/MdmX binding inhibition, confirmed. shares compounds with Mdm2 MdmX PPI. luminescent assay. inhibition, % at 8 µM. 55% of 10,000 active. AID 489028; in the data active = inhibition above about 40%
# FLuc counter – full-length luciferase inhibition in Mdm2/MdmX counter-screen. shares compounds with Mdm2 MdmX PPI. SaOS-2 full-length luciferase counterscreen, luminescence. inhibition, % at 8 µM. 77% of 6,200 active;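 active = mean inhibition at 8 µM reaching about 37%, which flags the compound as non-specific, limit read from the data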;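 note: p53-null SaOS-2 cells with luciferase driven by a doxycycline-inducible promoter; compound on cells about two nights before reading with doxycycline added after day one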
# Numbers stand for hits; i = inactive; ? = inconclusive; nt = not tested or not shown.
SMILES,CSC inhib,aSyn UTR inh,Mdm2 MdmX PPI,697 NFkB inh,Jurkat NFkB inh,Gli-Sufu antag,Mdm2-MdmX conf,FLuc counter
COc1ccc(NC(=O)CC2SC(N3CCOCC3)=NC2=O)cc1OC (centres undefined),i,nt,i,i,i,i,nt,nt
Nc1cc(Cl)nnc1Cl,nt,i,i,i,i,i,nt,nt
CC(C)(C)OC(=O)NCCCCCc1cn([C@@H](CO)C(=O)NCCCCCCCCCCC(=O)N2CCN(C(=O)OC(C)(C)C)CC2)nn1,i,nt,62,i,i,60,i,nt
O=C(O)COCC(=O)Nc1ccc(-n2cnnn2)cc1,i,i,i,i,i,i,nt,nt
COc1cccc(N2CCN(S(=O)(=O)c3ccc(-c4cnc(C5CC5)o4)cc3)CC2)c1,i,i,78.9,i,i,i,i,nt
COc1ccccc1NS(=O)(=O)c1cc(NC(=O)c2sc3cc(Cl)ccc3c2Cl)ccc1C,i,i,53,i,i,i,i,104
Cn1c(N)c(C(=O)CSc2nc3ccccc3c(=O)n2Cc2ccccc2)c(=O)n(C)c1=O,i,i,89,i,i,i,44,90
COc1cccc(NC(=O)CSCc2cc(=O)n3ccsc3n2)c1,i,i,i,i,i,i,nt,nt
COc1cc(CC(=O)OCC(=O)Nc2cc([N+](=O)[O-])ccc2Cl)cc(OC)c1OC,i,i,i,i,i,i,nt,nt
Oc1[nH]c2ccccc2c1N=Nc1ncnc2c1oc1ccccc12,i,i,100.4,i,i,nt,i,nt
COc1cccc(CN2CC(C(=O)NC3CCC3)CCC2=O)c1 (centres undefined),i,i,i,i,i,i,nt,nt
COCCCNC(=O)Cn1cc(/C=C(\C#N)C(=O)NC2CCCC2)c2ccccc21,i,i,i,i,i,i,nt,nt
N#Cc1ccccc1NC(=O)c1ccccc1OCC(=O)Nc1ccc2c(c1)oc1ccccc12,i,i,62,i,i,i,i,nt
CCOC(=O)c1nc(Nc2cc(Cl)ccc2OC)c2ccccc2n1,i,i,i,i,i,i,nt,nt
O=C(N/N=C(\Cc1ncc[nH]1)c1ccccc1)c1ccncc1,78.5,i,66.5,i,i,i,62.9,i
CCN(Cc1ccccc1)C(c1ccncc1)c1nnnn1C(C)(C)C (centres undefined),nt,i,i,i,i,i,nt,nt
COc1ccc(NC2=NCC(=O)N2Cc2cccs2)cc1,i,i,55.5,i,i,i,i,nt
O=[N+]([O-])c1ccc(O)c(/C=N\N=C2c3ccccc3-c3ccccc32)c1,i,i,93.0,i,i,i,90.7,45.7
COc1ccc(-n2nc(C(=O)NCC(=O)Nc3cccc(Cl)c3)c3ccccc3c2=O)cc1,i,i,i,i,i,i,nt,nt
COCC1CCCCN1C(=O)c1cccc(OC2CCN(S(C)(=O)=O)CC2)c1 (centres undefined),nt,i,i,i,i,i,nt,nt
CC(C)(C)OC(=O)N1CCC(NC(=O)c2[nH]cnc2C(=O)Nc2ccc(Cl)cc2)CC1,89,nt,52,i,i,i,53,53
C/C(N)=C(/C#N)C(=O)CN1CCCCC1,i,i,i,i,i,i,nt,nt
CCOC(=O)c1ccc(NC(=O)c2nc[nH]c2C(=O)N[C@@H](CC(C)C)C(=O)OC(C)(C)C)cc1,i,i,i,i,i,i,nt,nt
COC(=O)N=Nc1c(O)[nH]c2ccc(Br)cc12,i,i,i,i,i,i,nt,nt
COC(=O)Nc1nc(-c2ccccc2)c(C(=O)c2ccccc2)s1,i,100.0,61.3,i,i,i,54.1,95.2
SMILES,CSC inhib,aSyn UTR inh,Mdm2 MdmX PPI,697 NFkB inh,Jurkat NFkB inh,Gli-Sufu antag,Mdm2-MdmX conf,FLuc counter
Nc1cc2ccncc2c2ccccc12,i,i,84,i,i,i,84,50
OCCCNc1ncnc2sc(-c3ccccc3)cc12,nt,i,i,i,i,i,nt,nt
COc1ccccc1Nc1nc(N(C)c2ccccc2)nc(N)c1[N+](=O)[O-],i,i,i,i,i,i,nt,nt
CCN(CC)S(=O)(=O)c1ccc(NC2CCCc3ccccc32)nc1 (centres undefined),i,i,i,i,i,i,nt,nt
CN(C)CCOc1nc(-c2ccccc2)nc2c1oc1ccccc12,i,i,71,i,i,i,i,nt
O=S(=O)(O)c1nc2ccccc2[nH]1,i,i,i,i,i,i,nt,nt
CC#CCN1c2ccccc2[C@]23C[C@@H](C(=O)OC)N(C(=O)c4ccc(Br)cc4)C2=NC(C(=O)OC)=C(C(=O)OC)[C@H]13,i,i,95.5,i,i,i,75.7,68.1
CC1CCCN(S(=O)(=O)c2ccccc2[N+](=O)[O-])C1 (centres undefined),i,i,i,i,i,i,nt,nt
Cc1cn([C@H](C(=O)NCCCCCCCCCCC(=O)N2CCN(C(=O)OC(C)(C)C)CC2)[C@@H](C)O)nn1,i,nt,i,i,i,i,nt,nt
Cc1nnc(NC(=O)C2COc3ccccc3O2)s1 (centres undefined),i,i,i,i,i,i,nt,nt
C=CC[C@@H](CC(=O)N[C@@H](CO)Cc1ccccc1)C(=O)NC[C@@H](OC(=O)[C@@H](CC=C)Cc1ccc(F)cc1)c1ccccc1,i,nt,52.3,i,i,i,i,nt
O=C(Nc1ccc2nc3ccccc3nc2c1)c1ccccc1,i,i,nt,nt,nt,i,nt,nt
O=C(Nc1ccccc1Oc1ccccc1)c1cc([N+](=O)[O-])ccc1Cl,i,i,79,i,i,i,48,68
O=C(NCCC1=CCCCC1)c1c(O)nc2sccn2c1=O,i,i,80,i,i,i,57,68
COc1ccc(N2CCN(CCNC(=O)CCS(=O)(=O)c3cccc4nsnc34)CC2)cc1,i,i,i,i,i,nt,nt,nt
Cc1ccc2oc(=O)c3cc(C(=O)NCCCN4CCN(C)CC4)sc3c2c1,i,i,i,i,i,i,nt,nt
Cc1ccccc1C(=O)Nc1ccc(-c2nc3ccc(C(=O)c4ccccc4)cc3[nH]2)cc1,84,i,67,i,i,i,i,46
COc1ccc(N(Cc2ccccc2)S(=O)(=O)c2cccc(C(=O)Nc3ccccn3)c2)cc1,nt,nt,57,i,i,i,i,nt
CC(C)c1ccc(/C=C2\NC(=S)N(Cc3cccnc3)C2=O)cc1,i,i,i,i,i,i,nt,nt
CCOC(=O)CSC1=NC(=O)/C(=C/c2ccc(OC)cc2)S1,i,i,76.3,i,i,i,53.4,i
CC1=CC(C)(C)N(S(=O)(=O)c2ccc(C)cc2)c2ccc(C)cc21,nt,i,54,i,i,i,61,108
Cc1nnc2ccc(-c3cccc(NS(=O)(=O)c4ccccc4Cl)c3)nn12,i,i,56.3,i,i,i,57.0,55.5
Cc1cc(C)nc(NC(=S)Nc2ccc(Br)cc2Cl)c1,i,i,51,i,i,i,i,nt
O=C(c1cc(C(=O)N2CCCC2)cc([N+](=O)[O-])c1)N1CCCC1,i,i,i,i,i,i,nt,nt
CCn1ncc(NC(=S)NCCc2ccc(OC)c(OC)c2)c1C(N)=O,i,nt,i,i,i,i,nt,nt
